# Pol beta inh = blocks human DNA polymerase beta activity. Potency, µM (top dose mostly 114 µM), for inactives: top-dose activity change, negative = inhibition, actives largely listed as inhibitors. 340,000 tested, 1.3% active. Pol beta primer extension/strand displacement, fluorescence kinetic. P06746; note: potency is the fitted concentration of half-maximal effect; % is set by controls: 0 for no effect and ±100 for the full control effect
#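 Homogeneous kinetic assay of primer extension and strand displacement by 10 nM Pol beta, preincubated 15 min at room temperature with compound before 50 nM substrate (final) was added. Read at 0 and 10 min; four-parameter Hill fit.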
# Pol eta inh-1 = inhibitors of human DNA polymerase eta | Potency, µM (titrated, usually from 114 µM), for the others: at the top dose activity change, negative = inhibition, actives largely listed as inhibitors | recombinant Pol eta, fluorescent DNA replication assay | Q9Y253 | 390,000 tested, 1.2% active; note: potency is the fitted concentration of half-maximal effect; % is set by controls: 0 for no effect and ±100 for the full control effect
#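 Pol eta (10 nM) was preincubated with compounds for 15 min at room temperature, after which fluorescent replication substrate (50 nM final) was added to start the reaction. Fluorescence was read kinetically at 0 and 10 min.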
# Pol iota inh = blocks human DNA polymerase iota activity; Q9UNA4; Pol iota fluorescent replication assay, 10 min; Potency, µM (highest dose often 115 µM), for inactives: at the top dose activity, negative = inhibition, usual class: inhibitors; 390,000 tested, 1% active; AID 588590; note: potency is the fitted concentration of half-maximal effect
# Target sequence (Q9UNA4 whole entry, looked up): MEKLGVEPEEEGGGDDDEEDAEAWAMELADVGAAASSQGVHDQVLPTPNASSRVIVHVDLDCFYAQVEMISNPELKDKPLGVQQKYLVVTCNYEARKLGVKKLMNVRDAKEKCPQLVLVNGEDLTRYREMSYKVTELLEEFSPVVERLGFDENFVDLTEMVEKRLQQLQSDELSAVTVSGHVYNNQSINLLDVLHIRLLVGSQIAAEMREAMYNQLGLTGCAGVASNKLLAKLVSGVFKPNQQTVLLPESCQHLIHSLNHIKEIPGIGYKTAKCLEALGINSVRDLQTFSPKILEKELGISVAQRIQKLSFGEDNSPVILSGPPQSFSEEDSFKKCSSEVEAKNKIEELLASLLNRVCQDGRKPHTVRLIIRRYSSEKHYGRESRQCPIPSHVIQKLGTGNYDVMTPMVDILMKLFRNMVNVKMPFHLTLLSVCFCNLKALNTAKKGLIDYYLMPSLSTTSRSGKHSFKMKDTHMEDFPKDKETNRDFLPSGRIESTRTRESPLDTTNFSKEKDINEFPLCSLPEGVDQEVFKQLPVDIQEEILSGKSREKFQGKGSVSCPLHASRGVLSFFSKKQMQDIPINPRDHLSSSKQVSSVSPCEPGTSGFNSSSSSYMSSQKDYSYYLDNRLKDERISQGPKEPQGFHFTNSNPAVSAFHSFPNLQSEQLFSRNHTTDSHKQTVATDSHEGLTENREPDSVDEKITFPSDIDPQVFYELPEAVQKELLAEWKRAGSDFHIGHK
#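 Pol iota at 10 nM preincubated 15 min with compounds at room temperature; reaction started with fluorescent substrate, 50 nM final. Fluorescence read kinetically at 0 and 10 min; buffer-only wells as negative control.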
# Pol kappa inh-1 = inhibitors of human DNA polymerase kappa. AID 588579. 400,000 tested, 0.53% active. Potency, µM (series often up to 107 µM), for inactives: at the highest dose activity, negative = inhibition, usual class: inhibitors. Q9UBT6. purified Pol kappa, fluorescent DNA synthesis assay, 10 min; note: potency is the fitted concentration of half-maximal effect; % is set by controls: 0 for no effect and ±100 for the full control effect
#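 Here, compound and 10 nM enzyme are combined for 15 min at room temperature; adding 50 nM substrate (final) starts DNA synthesis, tracked by fluorescence at 0 and 10 min against buffer-only wells.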
# L3MBTL1 inh = blocks human L3MBTL1; Q9Y468; AlphaScreen L3MBTL1–H3K9me1 peptide binding; Potency, µM (series often up to 57.1 µM), for inactives: at the top dose activity, negative = inhibition, actives largely listed as inhibitors; 230,000 tested, 0.66% active; note: potency is the fitted concentration of half-maximal effect; % is set by controls: 0 for no effect and ±100 for the full control effect; nearly all actives have a fitted effect of over 60% in size
#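 Read-out is AlphaScreen signal from streptavidin donor and nickel chelate acceptor beads (10 ug/mL final each) bridging L3MBTL1 (50 nM) and biotinylated K9-monomethylated H3(1-15) peptide (75 nM), after 30 min compound exposure at room temperature.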
# GALK inh confirm = confirmation of human galactokinase (GALK) inhibitors | Potency, µM (series often up to 115 µM), for inactives: at the top dose activity, negative = inhibition, usual class: inhibitors | 150 tested, 70% active | purified GALK, Kinase-Glo ATP depletion luminescence | shares compounds with Pol eta inh-1
# Redox cycling = redox cycling activity in phenol red-HRP assay. shares compounds with Pol eta inh-1. Potency, µM (titrated, usually from 115 µM), without a hit: at the highest dose activity change, negative = H2O2 signal, hits mostly inhibitors. Phenol red-HRP H2O2 redox cycling, absorbance 600 nm. 150 tested, 40% active
# HEK293 tox = HEK-293 cytotoxicity, GALK inhibitor secondary; shares compounds with Pol eta inh-1; HEK-293 viability, ATP luminescence (CellTiter-Glo), 24/48 h; 170 tested, 10% active; Potency, µM (series often up to 46.1 µM), without a hit: at the highest dose activity change, negative = cytotoxicity, most hits filed as inhibitors; note: potency is the fitted concentration of half-maximal effect; % is set by controls: 0 for no effect and ±100 for the full control effect
# Pol kappa inh-2 = confirmation of human DNA polymerase kappa inhibitors. shares compounds with Pol eta inh-1. purified Pol-kappa, fluorescent strand-displacement substrate. Potency, µM, actives largely listed as inhibitors. 920 tested, 76% active; note: potency is the fitted concentration of half-maximal effect
# Pol eta inh-2 = Pol eta (human) inhibition, cherry-pick confirmation | shares compounds with Pol eta inh-1 | Pol eta primer extension, TAMRA/BHQ fluorescence, 10 min | 2,600 tested, 64% active | Potency, µM, most hits filed as inhibitors; note: potency is the fitted concentration of half-maximal effect
# * hit, by the source's call; ? = inconclusive; / = no result shown; [ ] = dose if it differs, or a comment. The list is not random: actives were taken first. Their share in the collection is about 2.4%. Calls come from the whole dose curve; as a rule, active = well fitted curve in the direction sought with a large enough effect; inconclusive = small, poorly fitted or top-dose-only effect, or another doubt; inactive = no such curve, though single readings can be large; an effect the other way counts as inactive or inconclusive.
SMILES,Pol beta inh,Pol eta inh-1,Pol iota inh,Pol kappa inh-1,L3MBTL1 inh,Pol eta inh-2,others
C/C(=C\COc1c2ccoc2cc2oc(=O)ccc12)CCC(O)C(C)(C)O (configuration not stated),/,/,/,-11%[60.1 µM],/,/,
CC1CN(S(=O)(=O)c2cccc(C(=O)OCc3cc(=O)oc4cc(O)ccc34)c2)CC(C)O1 (configuration not stated),?,?,?,?,-1%[11.4 µM],76*,
O=S(=O)(c1ccc(Cl)cc1)c1nc(-c2ccco2)oc1SCc1ccccc1F,-20%,-13%,-26%,-10%,/,/,
CC(=O)c1cccc(S(=O)(=O)NCCCN2CCOCC2)c1,/,20µM*,45µM*,?,-18%,76*,
Cc1nnc(SCC2=C(C(=O)O)N3C(=O)C(NC(=O)Cn4ncc(Cl)c4C)C3SC2)s1 (configuration not stated),32µM*,18µM*,?,?,/,27*,
C=CCN(CC=C)CC(=O)Nn1c(C)ccc1C,/,20µM*,?,?,/,?,
O=C(COc1ccc(Br)cc1)N(Cc1nnc(-c2ccccc2Cl)o1)C1CC1,/,-3%,/,/,/,/,
CC(C)CNC(=O)C1Nc2ccccc2C2C=CCC12 (configuration not stated),/,-15%,?,-15%,/,/,
Cc1ccc2ncc(C)c(/C=C/c3ccc(N(C)C)cc3)c2c1,/,/,8%,8%,/,/,
O=C(O)c1cc(C(=O)O)cc(N2C(=O)CSC2=S)c1,2%,?,22µM*,89µM*,/,30*,Pol kappa inh-2=?
S=c1[nH]nc(-c2cc(-c3ccccc3)n[nH]2)n1/N=C/c1cccc(Cl)c1,7.1µM*,40µM*,25µM*,?,-25%,27*,
O=C(O)c1cccc(-c2ccc(/C=N/Nc3nn[nH]n3)o2)c1,?,?,27%,?,20µM*,67*,
CCOC(=O)c1c(NS(=O)(=O)c2ccc(Br)cc2)sc2c1CCC2,/,20µM*,11µM*,79µM*,/,?,
O=C(NCc1cccc(F)c1)C1CCCN(C(=O)N2CCOc3ccccc32)C1 (configuration not stated),1%,4%,6%,0%,/,/,
Cc1c(NC(=S)N/N=C/c2ccc(O)cc2)c(=O)n(-c2ccccc2)n1C,18%,-12%,37%,-1%,-2%,/,
O=C(Nc1nncs1)c1cc(-c2ccco2)nc2ccccc12,/,14µM*,?,?,?,76*,Pol kappa inh-2=?
CC(C)c1c(C(=O)Nc2ccccc2)c(-c2ccccc2)c(-c2ccc(F)cc2)n1CC[C@@H](O)C[C@@H](O)CC(=O)O,/,/,/,-16%[60.1 µM],/,/,
COc1ccc(-n2cc(-c3ccccc3)c3c(N4CCN(CCO)CC4)ncnc32)cc1,-24%,-15%,1%,-5%,-17%,/,GALK inh confirm=-9%;Redox cycling=-1%;HEK293 tox=-17%
CCOC(=O)C1=C(COC(=O)c2ccc([N+](=O)[O-])s2)NC(=O)NC1C (configuration not stated),/,40µM*,50µM*,?,?,?,
Cc1ccc(S(=O)(=O)/N=C2/NC(=O)/C(=C/c3ccc(Br)o3)S2)cc1,?,22µM*,?,?,?,?,

# From PubChem BioAssay
